Source: ChEMBL document CHEMBL4513216, “Probing the Open Global Health Chemical Diversity Library for Multistage-Active Starting Points for Next-Generation Antimalarials” (ACS Infect Dis, 2020)
Screen size: about 68,000 compounds; about 2,700 (4%) showed an effect of 50% or more. The sample as a whole holds a higher share of strong results than the screen did.

Tested on: Plasmodium berghei
Assay: Screen against P. berghei liver stage (PbLuc), transformed with Luciferase, at 2uM
Format: functional, HepG2
Details: tested at 2 uM

| SMILES | INHIBITION [%] |
| --- | --- |
| O=c1n(CC2CC2)nc(C2CCNCC2)n1Cc1ccccc1 | 51.19 |
| O=C1O[C@@H]2CN(c3cnccn3)C[C@@H]2N1CCCc1ccc(F)cc1 | 51.96 |
| O=C(CN1C[C@@H]2CC[C@H]1CN(Cc1ccccn1)C2)Nc1ccccc1 | -16.18 |
| Cc1nc(C)n(CC2CN(S(C)(=O)=O)Cc3nccn3C2)n1 (centres undefined) | 26.66 |
| Cc1cc(C)nc(NCCC(=O)NCCn2ccnc2C)n1 | 28.4 |
| CCCc1nc(C)cc(NCc2ccc(S(N)(=O)=O)cc2)n1 | -16 |
| OCC(CO)Nc1nc(C(F)F)nc2ccccc12 | -11.32 |
| Cc1nc(C)n(CC2CN(Cc3cccc4ccccc34)CCO2)n1 (centres undefined) | -53.98 |
| CCCc1cc(CNC2CCN(c3nc(C)cc(C)n3)CC2)on1 | 58.59 |
| COc1ccc(C2CCN(Cc3cscn3)CC2)cc1 | 56.84 |
| OC1CCN(c2ccnc(NCCc3ccccc3Cl)n2)C1 (centres undefined) | 0.72 |
| COc1ncccc1CNC(=O)NCc1ccco1 | -2.87 |
| Cc1cnn(CCNCc2cccnc2)c1 | 0.9 |
| COc1ccccc1C(NC(=O)CN(C)C(C)C)c1noc(C)n1 (centres undefined) | 1.8 |
| CCOc1ccccc1NC(C)C(=O)N(C)Cc1cccc(F)c1 (centres undefined) | 4.8 |
| Cn1cc(CN(C/C=C/c2ccccc2)C2CC2)cn1 | -17.37 |
| COC(=O)c1cccn1C1CCN(CCN2C(=O)CCC2=O)CC1 | 31.46 |
| COc1ccc(Cl)cc1NC(=O)CCNc1ccc(C#N)cn1 | 9.27 |
| Cn1c(C(F)(F)F)nn(CCNC(=O)CSCc2ccccc2)c1=O | -30.06 |
| CN(Cc1cccnc1)C[C@@H]1OC[C@H]2CN(Cc3ccco3)CC[C@H]21 | 10.53 |
| CNC(=O)COc1ccc(CNCc2c(C)nn(C)c2N(C)C)cc1 | -5.7 |
| CN1CCC(c2cccc(CCC(=O)NCC(N)=O)n2)CC1 | 7.64 |
| COc1ccc(C(=O)C2CCCN(Cc3cc(C)n[nH]3)C2)c(OC)c1 (centres undefined) | 15.08 |
| N#Cc1ccc(CN2CCCN(CCCn3cncn3)CC2)cc1 | 65.3 |
| O=C(CSC1CCCC1)N1CCN(c2ccc(-n3cncn3)nn2)CC1 | 15.96 |
| CC(=O)NCCNC(=O)C1(N2CCCCC2)Cc2ccccc2C1 | 10.91 |
| CC(C)(C)c1nc(CN2CCCC2c2nnc3ccccn23)no1 (centres undefined) | -12.01 |
| CC(NC(=O)COc1ccccc1I)C1CC1 (centres undefined) | -3.87 |
| O=c1[nH]c(NCCCO)nc2c1C1(CCCC1)Cc1ccccc1-2 | 43.82 |
